Assay results reported in PubChem BioAssay AID624351 (Southern Research Specialized Biocontainment Screening …, 2012).
The whole screen tested about 2,400 compounds, of which about 1,400 (58%) were called active. The set was probably picked from earlier hits. Some of the results follow. Values without a mark were called inactive.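 How the source made its calls: active means inhibition of 30% or more at any tested dose; inconclusive means primary hits over the limit that were never retested; inactive means the rest.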

Test: ADP Hunter readout inhibition without MgcRacGAP – biochemical, coupled enzyme counter-screen, artefact control for MgcRacGAP inhibitor project, dose response (AID 624351);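 further: signal is the ADP detection kit reading of free GDP without any GAP enzyme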;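 on inhibition: 0% = median positive control wells and 100% = median negative control wells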
Conditions: fluorescence, no MgcRacGAP; series mostly up to 80 µM

Compound	IC50	inhibition
O=C(/C=C/c1ccc(O)c(O)c1)c1ccc(S(=O)(=O)N2CCCCCC2)cc1	inactive	–
O=C(c1ccccc1F)N1CCN(Cc2ccccc2F)CC1	inactive	–
S=c1[nH]c2ccccc2n2c(=S)[nH]nc12	51.8 µM (active)	–
C[n+]1c2cc(N)ccc2cc2ccc(N)cc21	inactive	–
CCOC(=O)N/N=C/c1ccc(N2CCOCC2)s1	53 µM (active)	–
CCN(CC)S(=O)(=O)c1ccc(N/N=C/c2ccc(O)cc2O)nc1	29.4 µM (active)	–
O=[N+]([O-])c1ccccc1Nc1ccc(O)cc1	16.3 µM (active)	–
CC1=NN(c2ccccc2)C(=O)/C1=C/C=C/c1ccc(N(C)C)cc1	inactive	–
COc1cc(N)c2ncccc2c1SC	51.2 µM (active)	–
Nc1c(/C=C2/C=CC(=O)C(O)=C2)c(=O)nc2sc(CC(=O)N3CCOCC3)nn12	67.8 µM (active)	–
CC(C)N=c1scc(-c2ccco2)n1/N=C/c1ccc(O)c(O)c1	63.8 µM (active)	–
CCN(CC)CCCNc1nc2ccccc2c2[nH]c3ccc(OC)cc3c12	inactive	–
COc1cc(/C=C/C(=O)OCC(=O)N(CC(C)C)c2c(N)n(Cc3ccccc3)c(=O)[nH]c2=O)ccc1O	61.2 µM (active)	–
C=C1c2c(Cl)ccc(O)c2C(O)=C2C(=O)[C@]3(O)C(O)=C(C(N)=O)C(=O)[C@@H](N(C)C)[C@@H]3[C@@H](O)C12 (stereo partly specified)	inactive	–
CCOc1cc(/C=C2\C(=O)N(Cc3ccco3)C(C)=C2C(=O)OC)ccc1O	68.7 µM (active)	–
Cc1nc(Nc2ccc(O)cc2)c2c3c(sc2n1)CCCC3	27.9 µM (active)	–
CCOC(=O)C1=C(C)Nc2ccc(C)cc2S1	79 µM (active)	–
O=C(COc1ccccc1)NCC(=O)N/N=C/c1ccc(O)cc1O	66.1 µM (active)	–
CCOc1ccc(C2NC(=O)C(C#N)=C(S)N2c2ccc(C)cc2)cc1OC (stereo unspecified)	inactive	–
Cn1cccc1/C=C1\SC(=Nc2ccc(O)cc2)NC1=O	62.7 µM (active)	–
CCN(CC(=O)Nc1cc(Cl)ccc1OC)CC(=O)NC1CCS(=O)(=O)C1 (stereo unspecified)	inactive	–
CCN(CC)c1ccc(NC(=O)c2ccc3c(c2)OCO3)cc1	66.8 µM (active)	–
CCOC(=O)c1sc(=S)[nH]c1C	46 µM (active)	–

Compound	IC50	inhibition
CCOC(=O)N/N=C/c1ccc(N(CC)CC)cc1O	81.2 µM (active)	–
Cc1ccc(OC(=S)Nc2ccc(O)cc2)cc1	34.5 µM (active)	–
COc1ccc(C(=O)CCNc2ccc3c(c2)OCCO3)cc1	inactive	–
Nc1ccc(N2CCN(c3ccccc3)CC2)c(F)c1	37.9 µM (active)	–
CCOc1cc(/C=N/NC(=O)C(=O)NCc2cccnc2)ccc1O	51.2 µM (active)	–
O=C(O)c1cc(O)c2c(c1)[C@@H]([C@H]1c3cc(C(=O)O)cc(O)c3C(=O)c3c(O[C@@H]4O[C@H](CO)[C@@H](O)[C@H](O)[C@H]4O)cccc31)c1cccc(OC3O[C@H](CO)[C@@H](O)[C@H](O)[C@H]3O)c1C2=O (stereo partly specified)	inactive	–
N#Cc1c(Nc2ccccc2)s[nH]c1=O	inactive	–
O=C(N/N=C/c1ccc(O)c(O)c1)C1c2ccccc2Oc2ccccc21	51 µM (active)	–
O=C(N/N=C/c1ccc(O)cc1)c1cccc(C(F)(F)F)c1	69.2 µM (active)	–
COc1cccc2cc(C(=O)Oc3ccc(NC(C)=O)cc3)c(=O)oc12	inactive	–
COc1ccc(C(C#N)=C2C=CC(=NO)C=C2)cc1	57.4 µM (active)	–
CCc1nnc(N/N=C/c2cc(Br)c(O)cc2O)n1N	72.7 µM (active)	–
COC1=C(Nc2ccc(O)cc2)C(=O)c2ccccc2C1=O	30.7 µM (active)	–
O=S(=O)(c1ccc2ccccc2c1)N1CCN(C2CCN(Cc3ccccc3)CC2)CC1	inactive	–
COc1ccc2nc3cc(Cl)ccc3c(Nc3ccc(O)c(CN4CCN(C)CC4)c3)c2c1	82 µM (active)	–
CCOc1cc(/C=C2\SC(=O)N=C2N)ccc1O	14.3 µM (active)	–
COc1cc(/C=N/Nc2nncn2/N=C/c2ccc(O)c(OC)c2)ccc1O	39 µM (active)	–
O=[N+]([O-])c1ccc(N/N=C/c2ccc[nH]2)cc1	41.1 µM (active)	–
O=C(COc1ccc(Nc2ccccc2)cc1)OCC(=O)N1CCCCC1	75.6 µM (active)	–
COc1cccc(NS(=O)(=O)c2ccc3c(c2)C2C=CCC2C(c2ccc(C(=O)O)cc2)N3)c1 (stereo unspecified)	inactive	–
CNc1c2cccc(C)c2nc2c(C(=O)NCCN(C)C)cccc12	inactive	–
Cc1c(N(C)C)nc2ccccc2c1N	inactive	–
Oc1ccc(Nc2ccnc3cc(Cl)ccc23)cc1	26.3 µM (active)	–

Compound	IC50	inhibition
N#CC1=C(S)N(c2ccccc2)C(c2cccs2)NC1=O (stereo unspecified)	inactive	–
O=C(Nc1ccccc1)C1=C(c2ccccc2)S(=O)(=O)CCS1(=O)=O	inactive	–
CCOC(=O)C1CCN(Cc2cccc(Oc3ccccc3)c2)CC1	inactive	–
O=C(NC(=S)Nc1cccc2c(O)cccc12)c1ccco1	42.5 µM (active)	–
Cc1ccccc1CN(C)CCc1ccccn1	inactive	–
CC(=O)OCCNc1cc(N2CCN(C)CC2)c2noc3c2c1C(=O)c1ccccc1-3	–	-4.34% [at 10 µM]
CC(C1SC(=S)NC1=O)C1SC(=S)NC1=O (stereo unspecified)	inactive	–
COc1cc(/C=N/NC(=O)CNC(=O)c2ccc3c(c2)OCCO3)ccc1O	58.4 µM (active)	–
CN(C)c1ccc(NC(=O)COC(=O)c2ccc3c(c2)OCO3)cc1	67 µM (active)	–
O=C(c1cccc(F)c1)N1CCN(Cc2cccc(Br)c2)CC1	inactive	–
O=C1c2cccc(NCCCNCCO)c2C(=O)c2cccc(NCCCNCCO)c21	inactive	–
Cc1cc(-c2ccccc2)nc2c(Br)c(=O)[nH]n12	inactive	–
COc1cc(/C=N/NC(=O)CCC(=O)Nc2ccc(F)cc2)ccc1O	36.4 µM (active)	–
Cc1ccc(-c2cc(C(=O)N3CCN(c4ccc(O)cc4)CC3)c3ccccc3n2)cc1	83.4 µM (active)	–
O=C(O)CCN1C(=O)/C(=C/c2ccc(-c3nc4ccccc4s3)o2)SC1=S	inactive	–
O=C1C(=C(I)I)c2ccccc2-c2ccccc21	inactive	–
COc1ccccc1C1Nc2cccc3cccc(c23)N1	51.6 µM (active)	–
Cc1ccc(Nc2n[nH]c(=S)s2)cc1	50.6 µM (active)	–
Nc1ccc2c(c1Br)Cc1ccccc1-2	59.2 µM (active)	–
CCCCCCCCCCCCCCCC[N+](C)(C)Cc1ccc(F)cc1	inactive	–
COc1cc(-c2nc3ccccn3c2NCC2CCCO2)ccc1O (stereo unspecified)	inactive	–
COc1cc(CNc2ccc3[nH]c(=O)[nH]c3c2)ccc1OCc1ccccc1F	inactive	–
CC1CCCN(CCOc2ccc3ccccc3c2Br)C1 (stereo unspecified)	inactive	–

Compound	IC50	inhibition
Cc1cc(C)nc(N/N=C/c2c[nH]c3ccccc23)n1	55.4 µM (active)	–
N#CC1=C(S)N(c2ccc(F)cc2)C(c2ccco2)NC1=O (stereo unspecified)	inactive	–
CC1(C)CC(=O)C(C(C2=C(O)CC(C)(C)CC2=O)c2ccc(Br)s2)C(=O)C1 (stereo unspecified)	inactive	–
COc1cc(/C=C/C(=O)OCC(=O)NC2CCS(=O)(=O)C2)ccc1O (stereo unspecified)	43.2 µM (active)	–
Cc1cccc2c1c1ccc3c(c1n2C)C(=O)C=CC3=O	inactive	–
O=C(Oc1ccc(N(C(=O)c2ccncc2)S(=O)(=O)c2cccs2)cc1)c1ccncc1	inactive	–
CC[n+]1c(/C=C/N(C)c2ccccc2)oc2ccc(Cl)cc21	inactive	–
CC(NCCCOc1cccc2ccccc12)c1ccccc1 (stereo unspecified)	inactive	–
COc1ccc(NC2=NCCC2)cc1	inactive	–
COc1ccccc1NC(=O)NNC(=O)c1ccc2ccccc2c1O	inactive	–
COc1cc(CNC2CCCCC2OC)cc(OC)c1 (stereo unspecified)	inactive	–
O=C(CCC1CCCC1)N1CCN(C2CCCC2)CC1	inactive	–
COc1cc2c(cc1OC)C(c1cc(Br)c(OC)c(OC)c1)CC(=O)N2 (stereo unspecified)	inactive	–
COc1cc(/C=N/n2c(-c3cc(C)[nH]n3)n[nH]c2=S)cc(OC)c1OC	61 µM (active)	–
CC(=O)N1CCN(c2ccc(Nc3ncnc4c3oc3ccccc34)cc2)CC1	42.5 µM (active)	–
COc1ccc(NC2CCCN(C(=O)CSc3ccccc3)C2)cc1OC (stereo unspecified)	68.5 µM (active)	–
CC(=O)Oc1ccc([N+](=O)[O-])cc1N1C(=O)c2ccccc2C1=O	inactive	–
CN1CCN(Cc2coc3c(Cl)cc(Cl)cc3c2=O)CC1	inactive	–
Cc1ccc(N2C(S)=C(C#N)C(=O)NC2c2ccco2)cc1 (stereo unspecified)	inactive	–
COc1cc(C(C[N+](=O)[O-])c2c(N)n(C)c(=O)n(C)c2=O)ccc1O (stereo unspecified)	inactive	–
COc1cc(/C=N/NC(=O)CCc2n[nH]c(=O)[nH]c2=O)ccc1O	35.4 µM (active)	–
Cc1cc(/C=C2\SC(=S)NC2=O)cc(C)c1O	29.1 µM (active)	–
CCCCn1c(C)cc2cc(O)ccc21	30.4 µM (active)	–

Compound	IC50	inhibition
COc1cc(/C=N\NC(=O)CNC(=O)c2cccc([N+](=O)[O-])c2)ccc1O	18.4 µM (active)	–
CCOc1cc(/C=C/c2cccc[n+]2C)ccc1O	27.2 µM (active)	–
CC(C(=O)N1CCCc2ccccc21)N1CCN(c2ccccn2)CC1 (stereo unspecified)	inactive	–
COC(=O)c1[nH]c2ccc(C)cc2c1NC(=O)Oc1ccccc1	inactive	–
COc1ccc(OC)c(CN2CCN(Cc3cccc4ccccc34)CC2)c1	inactive	–
COC(=O)C1=C(C)N(Cc2ccco2)C(=O)/C1=C\c1ccc([N+](=O)[O-])cc1	inactive	–
CCOC(=O)/C(C#N)=C\c1c(OCC)n(CC)c2ccccc12	inactive	–
CC1=NN(c2ccccc2)C(=O)C1/C=C1\NC(=S)NC1=O (stereo unspecified)	inactive	–
Oc1ccc(/C=N/Nc2cccc(Cl)n2)c(O)c1	25.6 µM (active)	–
O=C(O)c1cc(N2C(=O)C=CC2=O)cc(N2C(=O)C=CC2=O)c1	inactive	–
CC(Oc1ccc(Cl)cc1Cl)C(=O)Nc1ccc(O)cc1 (stereo unspecified)	46.9 µM (active)	–
COc1ccc(S(=O)(=O)/N=C2\C=C(Nc3ccc(O)cc3)C(=O)c3ccccc32)cc1	52 µM (active)	–
CN1CCN(CCCN2c3ccccc3Sc3ccc(Cl)cc32)CC1	83.1 µM (active)	–
CCN(CC)c1ccc(NS(=O)(=O)c2ccc(-c3ccc(=O)[nH]n3)o2)c(C)c1	inactive	–
Cc1cc(N)c2cc(NC(=O)/C=C/c3ccccc3Cl)ccc2n1	inactive	–
COc1ccc(CNCC(=O)Nc2cc(OC)cc(OC)c2)cc1	inactive	–
COc1cccc(CN2CCN(Cc3cc(OC)c(OC)c(OC)c3)CC2)c1OC	inactive	–
COc1cc(/C=C2\C(=O)N(C)C(=S)N2C)ccc1O	30.2 µM (active)	–
COc1cccc(CNCc2ccccc2Br)c1OC	inactive	–
